Data taken from the supplement of paper PMC3334620.
Whole data set: some 33,000 sequences, median “E-score (-0.5 to 0.5)” near -0.01, cut for the highest 2% near 0.26. The sample holds the highest values, similar sequences and a random draw of the others, so the mix is not that of the screen.

target: Ste12 (UniProt P13574); experiment: PBM E-score (8-mer binding enrichment) (E-score (-0.5 to 0.5)); higher = stronger / more preferred TF binding; conditions: protein concentration: 200 nM; construct: GST-DNA-binding domain
Description: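 Universal 'all 10-mer' protein binding microarrays (Agilent AMADID 015681) probed with GST-tagged S. cerevisiae TFs (full-length or DBD) made by in vitro transcription/translation (PURExpress), about 100-200 nM. Bound TF was detected with fluorescent anti-GST. Each ungapped 8-mer (which stands for itself and its reverse complement) is scored by the PBM enrichment score (E-score), a modified Wilcoxon-Mann-Whitney statistic from -0.5 to +0.5, computed with the Universal PBM Analysis Suite. Scale: above 0.35 generally sequence-specific binding.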

UniProt P13574, sequence (P13574 whole entry, the tested form may be a part): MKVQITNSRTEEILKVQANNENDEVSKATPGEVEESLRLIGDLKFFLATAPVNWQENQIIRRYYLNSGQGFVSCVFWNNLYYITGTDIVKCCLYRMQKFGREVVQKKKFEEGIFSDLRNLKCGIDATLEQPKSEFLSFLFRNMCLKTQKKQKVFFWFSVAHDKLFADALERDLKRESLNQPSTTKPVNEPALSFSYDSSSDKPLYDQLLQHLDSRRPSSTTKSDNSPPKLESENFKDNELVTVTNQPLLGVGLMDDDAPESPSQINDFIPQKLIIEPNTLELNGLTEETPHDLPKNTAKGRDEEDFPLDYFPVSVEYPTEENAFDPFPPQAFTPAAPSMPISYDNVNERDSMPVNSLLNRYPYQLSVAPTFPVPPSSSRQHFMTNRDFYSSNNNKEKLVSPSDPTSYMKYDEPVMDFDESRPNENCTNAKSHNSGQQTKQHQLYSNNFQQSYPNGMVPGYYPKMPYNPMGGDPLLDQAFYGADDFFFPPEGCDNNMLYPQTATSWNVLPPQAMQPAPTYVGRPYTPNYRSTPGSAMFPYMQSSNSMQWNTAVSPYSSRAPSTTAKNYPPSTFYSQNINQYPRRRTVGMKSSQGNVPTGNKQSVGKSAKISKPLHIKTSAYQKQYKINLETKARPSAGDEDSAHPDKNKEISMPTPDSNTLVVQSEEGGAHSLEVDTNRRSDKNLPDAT

Sequence	PBM E-score
AAACTGTT	0.162
ATGTTTCC	0.178
TAAAAGAA	0.0708
CACCCAAC	-0.0687
AACGCTTA	-0.0484
GGTCTTCA	-0.164
AAGCGGTA	0.0316
GCACGCCA	-0.201
ACCTTTGA	0.0506
CGATGAAC	0.124
TGCTTTAA	0.199
GCCGCCCA	0.0226
AATGAAGC	-0.0558
CTGAGAAC	0.0658
CACCATCG	-0.197
ATAGACGC	0.0365
CAAATAAA	0.1
AATGATAC	0.278
CGCCCCCA	-0.079
CGCCCCAC	0.272
ATATTAGA	0.0159
GATCAAAA	0.194
TCGAGCGA	-0.0486
CATTTCAG	0.0948
CGGTTTAA	0.00247

Sequence	PBM E-score
CGAGTCAC	-0.0334
CGCTGGTA	-0.118
ACGAATGA	0.135
CGACCTGC	-0.0774
GAGATGGA	-0.167
GCTGGCCA	-0.00597
ATGTAACA	0.288
GATTTTAA	0.201
TTAACGAA	0.262
AATCAGAA	0.27
AAACGGCG	0.149
CTCTAAAA	0.0605
GAGAGAAC	-0.0294
AACACTGG	-0.00819
CGGAGAAG	-0.00086
GTTGAAAA	0.206
AGTTGACG	0.019
CTCTGAAC	-0.092
GGGGCTAC	-0.0752
GGTTCAAA	0.195
TCCAAAGA	0.0392
AGGGAGGG	0.305
GATGAACA	0.00898
GAAACCGA	0.267
ACTAGAAT	0.277

Sequence	PBM E-score
CGTGGAAA	0.19
AAGGGAGT	-0.232
GAAAAATC	0.201
CCAGCTAC	-0.091
CTAATAAA	0.145
AAACTTTG	0.217
GCTTGTGA	-0.0847
AAGAAAAC	0.275
ATGCGCAT	0.0672
ATTCCCTG	0.0875
CAAAGCGA	0.0708
ATGGAAAC	0.263
TAGCGAAA	0.118
AACTTTAA	0.279
AAAACATA	0.208
ATGTTTTG	0.335
CATGGCAA	0.0424
CCTTTCAA	-0.0319
CTTTGAGA	0.114
AAACACTT	0.12
GAAATATC	0.0344
CTGACTAC	-0.129
AGGGCTCC	-0.236
CTTCCCTC	-0.0689
ACGCCTAA	0.0463

Sequence	PBM E-score
GAAAAACA	0.21
ACTGAGCC	-0.00502
GTGTTTCA	0.489
CAATCCCC	0.0988
CGATTTAA	0.1
CATGGAAA	0.098
TCTACAAA	0.138
ACATCTTG	-0.151
CTCGATAC	0.155
CGTTCTCA	0.0637
GGCAATGA	-0.192
TACCTAAA	0.138
CTCACTAC	0.00581
GTTTGTTA	0.169
AATGGGGT	-0.0055
TGAAAGAA	0.131
AAACGTTT	0.283
ACAAAATA	0.0836
TATAAAGA	0.0307
GGTTTAAA	0.211
CGTTTTCA	0.132
CCTAGAAA	0.144
CGACCTTA	0.111
AATATGAC	0.0945
CCTTTTTA	0.051

Sequence	PBM E-score
CCCGCCAC	0.213
ACCCCACT	0.0311
ATACGTGG	-0.0972
TACCGAAA	0.0921
GTTTTGAA	0.189
AGACCTAG	-0.0522
GATAGATC	-0.194
ATTGTTTG	0.184
TTGGAAAA	0.177
GTAGATCA	0.023
GGTAGAAC	-0.101
AACCAATC	0.259
TGTACTAA	0.053
ATAATTTA	0.357
AGCAGTGA	-0.0211
CAACAGAC	-0.018
AGAAATTG	0.209
TGGTGAAA	0.277
CATTTCCC	0.295
GGATAAGA	0.0906
GCTTTTAA	-0.0048
TGTTATAA	0.283
AATGAAAT	0.231
GTGTTCGA	0.0597
CGCCTAGC	-0.0616

Sequence	PBM E-score
TACAGACA	0.0984
GTGAAAAA	0.232
GAATTAAA	0.287
ACCATAAT	0.114
AAACGGAT	0.265
AAACATAG	0.205
AAAAACCT	0.263
AGAAACGA	0.207
GGAAAAAC	0.322
ATAAAAAC	0.134
ACCAACCT	0.0089
AACCACTA	-0.00019
ACCCGCCG	0.137
CATTGACG	0.0435
AAAATAAT	0.293
ACGAAAAC	0.25
ATTTTCCG	0.318
ATTAAAAT	0.32
CGCGTTTC	0.234
CATAAAAC	0.28
TCTTACAA	0.0356
CCGCAGGA	-0.0635
CAAAAAAC	0.298
ATTTTACC	0.277
CCTTTCCC	-0.0368

Sequence	PBM E-score
TCAGTCAA	-0.0289
ACTAGAAC	-0.0111
CGTTTTGA	0.275
AATGATAA	0.263
AGTTGAGC	-0.152
GGGGGGGA	-0.298
ATTGCTGC	-0.00539
AAACACAG	0.118
AAGGTCCC	-0.279
ACCAACAG	-0.042
GATCAAGC	-0.0184
ACGACTAT	-0.0677
AAAACAGG	-0.0182
CCATCTCA	-0.0464
CTGAGTCA	0.0791
AAAATTTT	0.311
ACTAGGTG	-0.199
ACCCCGCC	0.41
CGGCGAAC	0.0131
ACCACTTG	0.0214
CGGTTTCC	0.1
ACGGGTCT	-0.211
CGTGCGTA	-0.0557
GGTTCATA	-0.0487
GCTTAAAC	-0.0138

Sequence	PBM E-score
CCCCTCCC	0.365
CCCAGCGG	-0.192
AACGTCCG	-0.102
AAGGTTCG	-0.185
ACCGCCGC	0.0865
ACAAGTTC	-0.00961
ATATTATG	0.303
ATAACTAT	0.0787
GCGATTTA	0.0399
ATATTTAA	0.347
GCTTATCC	0.0792
AGTTGTAA	0.068
ATTGAGGG	-0.124
AAACAACT	0.174
ACGACAGT	-0.147
CAGGTCCC	-0.104
TACCTATA	0.106
ACTTTGAT	0.11
AATAGCAA	0.00204
ATATTAAT	0.298
CAAAGAAA	0.214
CGTTAGGA	0.0933
GGGTTTCA	0.435
AACTTAAA	0.186
GGGTTCAC	-0.0147

Sequence	PBM E-score
CCTGTCGA	-0.122
CTTTTAAA	0.255
AGTTTCCG	0.148
GTGATACA	0.195
CTAAAAAC	0.023
ACTTTTAG	0.101
AAAACACG	0.304
CCGCCTCC	-0.123
TGGTGCAA	-0.18
AGGGTGGG	0.35
ACCGTTAC	-0.0206
CGATGTGA	0.046
TATCAAAA	0.302
CGTTTTTA	0.165
CAGACTTC	-0.0901
CCGCCCCG	0.408
ACTATGCG	0.0582
ACTTGAAG	0.119
CATGATAC	0.242
GCCTAAGC	-0.358
CACACCAG	0.0883
ACTGTGAA	0.27
GAATAATC	0.00357
GCCCTCCC	0.115
ACTAATAC	0.131
